Laboratory results taken from the supplement of paper PMC8387472.

Key:
Experiment in all cases: fraction of microhomology deletions among edited reads; higher = more MH deletions
Details in all cases: mESC; 2uM; 72 h treatment, harvest day 5
Rifapentine = compound: CO[C@H]1/C=C/O[C@@]2(C)Oc3c(C)c(O)c4c(O)c(c(/C=N/N5CCN(C6CCCC6)CC5)c(O)c4c3C2=O)NC(=O)/C(C)=C\C=C\[C@H](C)[C@H](O)[C@@H](C)[C@@H](O)[C@@H](C)[C@H](OC(C)=O)[C@@H]1C [Rifapentine]
Tucidinostat (Chidamide) = compound: Nc1cc(F)ccc1NC(=O)c1ccc(CNC(=O)/C=C/c2cccnc2)cc1 [Tucidinostat (Chidamide)]
Pemetrexed = compound: Nc1nc2[nH]cc(CCc3ccc(C(=O)N[C@@H](CCC(=O)O)C(=O)O)cc3)c2c(=O)[nH]1 [Pemetrexed]
[1] = compound: Nc1ncnc2c1c(-c1cnc3[nH]ccc3c1)nn2C1CCCC1
[2] = compound: COc1ccccc1-c1cc(Nc2cccc(CS(N)(=O)=O)c2)ncn1
[3] = compound: C[C@@H]1CN(CC(=O)Nc2ccc3c(c2)Cc2cccc(-c4cc(=O)cc(N5CCOCC5)o4)c2S3)C[C@H](C)O1
[4] = compound: Cc1cc(C)nc(SCC(=O)Nc2ncc(Cc3cccc4ccccc34)s2)n1
[5] = compound: Cc1cccc(CC(=O)N2CCc3c2ccc(-c2cn(C)c4ncnc(N)c24)c3F)n1
[6] = compound: NC(=O)c1ccc2nc(-c3ccc(Oc4ccc(Cl)cc4)cc3)[nH]c2c1 [Chk 2 inhibitor II (BML-277)]
[7] = compound: O=C(c1cccc(Cl)c1F)N1CCN(Cc2cccc(Nc3nccs3)n2)CC1

| Target | fraction of microhomology deletions among edited reads (Rifapentine) | fraction of microhomology deletions among edited reads (Tucidinostat (Chidamide)) | fraction of microhomology deletions among edited reads (Pemetrexed) | fraction of microhomology deletions among edited reads [1] | fraction of microhomology deletions among edited reads [2] | fraction of microhomology deletions among edited reads [3] | fraction of microhomology deletions among edited reads [4] | fraction of microhomology deletions among edited reads [5] | fraction of microhomology deletions among edited reads [6] | fraction of microhomology deletions among edited reads [7] |
| --- | --- | --- | --- | --- | --- | --- | --- | --- | --- | --- |
| 46.0 TTAAGAGCAATGTTCACGCAACTTGAAATTATATCTGTGGTCTTCAAATTGTCTTTTGTCA | 0.417 | 0.327 | 0.431 | 0.497 |  |  |  |  |  |  |
| 33.0 (DMSO control at this site: 1-bp insertion 0.008, MH deletion 0.771, edited 0.112) CATTAAGAGCAGCTGCCGGCCCCCAAGTGGACAGAGCTGGCCCTGCTGATTCAACAGTGCA | 0.724 | 0.706 | 0.682 | 0.708 | 0.681 | 0.583 | 0.722 | 0.732 | 0.712 | 0.688 |
| 15.0 GCGCCTCCAATGACCCAGTGGGATCCTACTCCATAATGGGATCCTGGGGATTCCTCGCTCC | 0.426 | 0.289 |  |  |  |  | 0.39 |  |  |  |
| 47.0 (DMSO control at this site: 1-bp insertion 0.095, MH deletion 0.585, edited 0.118) GAGTGGTCCCGAGCCAGGAACTGTGTGTGTTGCAGGGGGGCAGTAACTCCCCAACTCCCTC | 0.57 | 0.442 | 0.503 | 0.389 | 0.469 | 0.319 | 0.528 | 0.477 | 0.494 | 0.453 |
| 40.0 (DMSO control at this site: 1-bp insertion 0.072, MH deletion 0.192, edited 0.189) GCGAATCAACTGTTCAACAACAGCAGCAGCCACCTGGAGGACTACAGTGGCCTGTCCGTGT | 0.211 | 0.145 | 0.169 | 0.139 | 0.146 | 0.0486 | 0.173 | 0.156 | 0.181 | 0.137 |
| 43.0 (DMSO control at this site: 1-bp insertion 0.134, MH deletion 0.714, edited 0.104) AGTTTAACTTACTCCGGCCAAAAAAGAACTGCACCTCTGGAGCGGGTTAGTGGTGGTGGTA | 0.683 | 0.68 | 0.625 | 0.662 | 0.663 | 0.698 | 0.639 | 0.717 | 0.677 | 0.686 |
| 27.0 CCAGAATTAGAACATATCATCTGGACCCTTTTCCATCTGGACCCTTTTCCAGCACACCCTG | 0.214 | 0.174 |  | 0.105 | 0.156 |  | 0.104 |  |  |  |
| 32.0 (DMSO control at this site: 1-bp insertion 0.03, MH deletion 0.85, edited 0.898) AGAAGTCCAGGATCAGGGGGACTGGGGTCGGGAGGGTGGGGCAGGAAGGAAGCCAGAATCA | 0.91 | 0.904 | 0.928 | 0.886 | 0.93 | 0.896 | 0.908 | 0.897 | 0.918 | 0.926 |
| 42.0 (DMSO control at this site: 1-bp insertion 0.145, MH deletion 0.655, edited 0.132) GGGCTAAACCTATGAGCACAGTAGAACTAAGGGTGGGTGGTGTAGCTAAAGAACTTGACCA | 0.683 | 0.607 | 0.634 | 0.571 | 0.653 | 0.384 | 0.667 | 0.682 | 0.634 | 0.62 |
| 35.0 (DMSO control at this site: 1-bp insertion 0.01, MH deletion 0.72, edited 0.098) CCACTTTTAGAGAGGGTGAAAATCATCAGTTATCATCAGGGCAACAAATTGCTTTCTCCTA | 0.776 | 0.687 | 0.794 | 0.699 | 0.724 | 0.562 | 0.732 | 0.695 | 0.722 | 0.679 |
